A short description of test [1]: A CellTox Green Cytotoxicity Assay to monitor cytotoxicity in HepG2 cells - 0 hour (AID 1224882). Further: nearly all actives have a fitted effect of over 35% in size. An outline of the steps:
(§1)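 Measurements at 0, 8, 16, 24, 32 and 40 h of treatment captured CellTox Green fluorescence in HepG2 cells that had been co-plated with reagent and preincubated 5 h at 37 C/5% CO2.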

A short description of test [2]: A CellTox Green Cytotoxicity Assay to monitor cytotoxicity in HepG2 cells - 32 hour (AID 1224883). Further: nearly all actives have a fitted effect of over 50% in size. Further: potency means the concentration at half of the fitted maximal effect. In short, it runs like this:
as §1

A short description of test [3]: A CellTox Green Cytotoxicity Assay to monitor cytotoxicity in HEK293 cells - 8 hour (AID 1224884). Further: nearly all actives have a fitted effect of over 35% in size. Further: potency means the concentration at half of the fitted maximal effect. In short, it runs like this: (§2)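 Tox21 screen in HEK293: membrane-impermeant cyanine dye fluoresces on binding dead-cell DNA; compound pinned 5 h post-seeding, plates held at 37 C, signal read repeatedly through 40 h.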
A short description of test [4]: qHTS RealTime-Glo MT Cell Viability Assay in HepG2 cells - 16 hour (AID 1224885). Further: nearly all actives have a fitted effect of over 50% in size. Further: potency means the concentration at half of the fitted maximal effect. In short, it runs like this:
(§3)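 Luminescence read-out: viable HepG2 cells reduce a prosubstrate to a NanoLuc substrate, giving a signal proportional to live cell number. Reads taken at 0, 8, 16, 24, 32 and 40 h of compound exposure at 37 C.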

The nature of test [5]: qHTS RealTime-Glo MT Cell Viability Assay in HEK293 cells - 24 hour (AID 1224886). Further: nearly all actives have a fitted effect of over 50% in size. Further: potency means the concentration at half of the fitted maximal effect. In short, it runs like this: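 Nonlytic real-time viability readout: viable cells convert prosubstrate to NanoLuc substrate, giving luminescence proportional to live cell number. HEK293, 600 cells/well, compound added after 5 h, continuous culture at 37 C.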
Test [6] can be described thus: qHTS RealTime-Glo MT Cell Viability Assay in HEK293 cells - 8 hour (AID 1224887). Further: top concentration of the series differs between compounds; nearly all actives have a fitted effect of over 50% in size. An outline of the steps: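 HEK293 + NanoLuc + prosubstrate, 600 cells/well; 5 h, 37 C/5% CO2; compound 23 nL in DMSO by pintool; 37 C; luminescence read at 0, 8, 16, 24, 32 and 40 h time points.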
(qHTS replaces the single test concentration by a dilution series.)

The nature of test [7]: A CellTox Green Cytotoxicity Assay to monitor cytotoxicity in HEK293 cells - 16 hour (AID 1224888). Further: nearly all actives have a fitted effect of over 35% in size. Further: potency means the concentration at half of the fitted maximal effect. An outline of the steps:
as §2

Test [8] in a line: A CellTox Green Cytotoxicity Assay to monitor cytotoxicity in HepG2 cells - 8 hour (AID 1224890). Further: nearly all actives have a fitted effect of over 45% in size. Further: potency means the concentration at half of the fitted maximal effect. An outline of the steps:
as §1

Test [9] has as its target Estrogen receptor (Homo sapiens) (UniProt P03372). In words: qHTS assay to identify small molecule antagonists of the estrogen receptor alpha (ER-alpha) signaling pathway using the BG1 cell line in the presence of 0.1 nM 17-beta-estradiol (AID 1259244). Further: nearly all actives have a fitted effect of over 50% in size. Further: potency means the concentration at half of the fitted maximal effect. An outline of the steps:
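Compounds were tested against 0.1 nM (final) 17beta-estradiol in VM7Luc4E2 cells, which express full-length ER-alpha and an ERE-luciferase reporter; luminescence was recorded following 22 h exposure.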

Test [10] in a line: qHTS assay to identify small molecule HDAC inhibitors (AID 1259364). Further: potency means the concentration at half of the fitted maximal effect.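 Further: wild-type HCT-116 cells with endogenous class I/II HDAC activity; nearly all actives have a fitted effect of over 45% in size.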 In short, it runs like this: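 Screening used wild-type human colon HCT-116 cells incubated overnight, dosed with compounds for 2 hours, and assayed with a homogeneous luminogenic HDAC I/II reagent for 30 minutes at room temperature.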
Test [11] in a line: qHTS assay to identify small molecule HDAC inhibitors - cell viability counter screen (AID 1259365). In short, it runs like this: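 HCT-116 (wild type), 1,500 cells/well, overnight 37C/5% CO2; compound in DMSO 2hr; CellTiter-Glo 30min RT; luminescence read.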
Test [12] can be described thus: qHTS assay to identify small molecule agonists of the sonic hedgehog signaling (Shh) pathway (AID 1259368; calls by dose curve;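 further: NIH/3T3-derived 3T3Gli1-Luc cells carrying a stable Gli1-driven firefly luciferase reporter; series mostly up to about 92 µM; nearly all actives have a fitted effect of over 15% in size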). An outline of the steps: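 Hedgehog pathway agonism scored by increased firefly luciferase luminescence in 3T3Gli1-Luc cells treated 24 hr at 37 C; detection used a 30 min room-temperature reagent incubation.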
Test [13] can be described thus: qHTS assay to identify small molecule antagonists of the sonic hedgehog signaling (Shh) pathway (AID 1259369; calls by dose curve; further: nearly all actives have a fitted effect of over 45% in size; further: potency means the concentration at half of the fitted maximal effect). An outline of the steps: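 NIH/3T3 stable Gli1-Luc clone, 2,000 cells/well, 4hr settle; cpd + conditioned medium 24hr; Luc reagent 30min RT; luminescence.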
Test [14] is described as follows: qHTS RealTime-Glo MT Cell Viability Assay in HepG2 cells - 0 hour (AID 1224889). Further: nearly all actives have a fitted effect of over 50% in size. In short, it runs like this: as §3
A short description of test [15]: qHTS assay to identify small molecule antagonists of the estrogen receptor alpha (ER-alpha) signaling pathway using the BG1 cell line in the presence of 0.1 nM 17-beta-estradiol - cell viability counter screen (AID 1259241). Further: nearly all actives have a fitted effect of over 40% in size. In short, it runs like this: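 Live-cell protease activity (CellTiter-Fluor fluorescence, 30 min) was read in the same wells after VM7Luc4E2 cells had been exposed to compounds with 0.1 nM 17beta-estradiol for 22 hr at 37C.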

Test [16] in a line: qHTS assay to identify small molecule antagonists of the androgen receptor (AR) signaling pathway using the MDA cell line in the presence of 0.5 nM R1881 - cell viability counter screen (AID 1259242). Further: nearly all actives have a fitted effect of over 45% in size. An outline of the steps: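 Concentration-response screen of compounds for toxicity in MDA-kb2 reporter cells: 16 hr at 37C with 0.5 nM R1881, endpoint live-cell protease fluorescence measured in the reporter wells.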

Test [17] is described as follows: qHTS assay to identify small molecule agonists of the sonic hedgehog signaling (Shh) pathway - cell viability counter screen (AID 1259366). Further: nearly all actives have a fitted effect of over 50% in size. An outline of the steps:
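CellTiter-Fluor fluorescence read-out, 1 hr at 37C, added after 23hr compound exposure. Cells: 3T3 Gli1-Luc, an NIH/3T3 clone with stably integrated Gli1-Luc reporter, plated 4hr before compound.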

A short description of test [18]: qHTS assay to identify small molecule phospholipidosis (PLD) inducers (AID 1259344; active means well fitted curve in the direction sought with a large enough effect; an effect the other way counts as inactive or inconclusive). An outline of the steps:
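Cells (HepG2, 900 per well) attach for 4 h, receive LipidTOX Red and compound together, incubate 24 h at 37 C, are fixed 30 min with paraformaldehyde/Hoechst, then imaged at one site per well.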

Test [19] has as its target Androgen receptor (Homo sapiens) (UniProt P10275). Nature of the test: qHTS assay to identify small molecule antagonists of the androgen receptor (AR) signaling pathway using the MDA cell line in the presence of 0.5 nM R1881 (AID 1259243). Further: nearly all actives have a fitted effect of over 50% in size. Further: potency means the concentration at half of the fitted maximal effect. An outline of the steps: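 With R1881 held at 0.5 nM (final), compound effects on MMTV-luciferase expression in MDA-kb2 cells were scored by luminescence after a 16 hr, 37C incubation.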

Test [20] is described as follows: qHTS assay to identify small molecule antagonists of the sonic hedgehog signaling (Shh) pathway - cell viability counter screen (AID 1259367). Further: nearly all actives have a fitted effect of over 55% in size. Further: potency means the concentration at half of the fitted maximal effect. An outline of the steps: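 Cytotoxicity was assessed in parallel with Shh reporter activity by measuring live-cell protease fluorescence (CellTiter-Fluor) in NIH/3T3 cells stably carrying Gli1-Luc, treated with compound under conditioned medium stimulation for 23 hr plus 1 hr reagent incubation.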

Structures are written as SMILES. Inconclusive results are not listed. The source made the active and inactive calls. Unless noted, the call rests on the fitted dose curve; in most records, active means well fitted curve in the direction sought with a large enough effect in the repeat runs; inconclusive means weak or mixed curves; inactive means no such curve, though single readings can be large; an effect the other way counts as inactive or inconclusive.

Sequence of Estrogen receptor (Homo sapiens) (P03372 whole entry, looked up): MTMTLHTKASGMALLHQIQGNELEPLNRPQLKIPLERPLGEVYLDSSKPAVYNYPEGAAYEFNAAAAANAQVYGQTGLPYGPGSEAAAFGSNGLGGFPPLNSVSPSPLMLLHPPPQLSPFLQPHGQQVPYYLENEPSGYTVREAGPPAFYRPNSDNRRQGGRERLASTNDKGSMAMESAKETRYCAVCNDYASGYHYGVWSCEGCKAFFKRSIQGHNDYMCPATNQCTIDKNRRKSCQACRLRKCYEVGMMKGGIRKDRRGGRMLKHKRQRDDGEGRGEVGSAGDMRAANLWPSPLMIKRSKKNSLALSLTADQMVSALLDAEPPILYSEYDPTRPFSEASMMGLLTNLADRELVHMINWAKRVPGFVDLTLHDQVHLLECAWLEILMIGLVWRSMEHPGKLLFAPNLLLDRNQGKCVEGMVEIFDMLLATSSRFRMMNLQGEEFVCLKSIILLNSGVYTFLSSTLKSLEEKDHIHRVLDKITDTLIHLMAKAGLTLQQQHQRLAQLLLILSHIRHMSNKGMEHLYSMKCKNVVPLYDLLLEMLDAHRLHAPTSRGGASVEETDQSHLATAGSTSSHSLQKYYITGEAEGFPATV
Sequence of Androgen receptor (Homo sapiens) (P10275 whole entry, looked up): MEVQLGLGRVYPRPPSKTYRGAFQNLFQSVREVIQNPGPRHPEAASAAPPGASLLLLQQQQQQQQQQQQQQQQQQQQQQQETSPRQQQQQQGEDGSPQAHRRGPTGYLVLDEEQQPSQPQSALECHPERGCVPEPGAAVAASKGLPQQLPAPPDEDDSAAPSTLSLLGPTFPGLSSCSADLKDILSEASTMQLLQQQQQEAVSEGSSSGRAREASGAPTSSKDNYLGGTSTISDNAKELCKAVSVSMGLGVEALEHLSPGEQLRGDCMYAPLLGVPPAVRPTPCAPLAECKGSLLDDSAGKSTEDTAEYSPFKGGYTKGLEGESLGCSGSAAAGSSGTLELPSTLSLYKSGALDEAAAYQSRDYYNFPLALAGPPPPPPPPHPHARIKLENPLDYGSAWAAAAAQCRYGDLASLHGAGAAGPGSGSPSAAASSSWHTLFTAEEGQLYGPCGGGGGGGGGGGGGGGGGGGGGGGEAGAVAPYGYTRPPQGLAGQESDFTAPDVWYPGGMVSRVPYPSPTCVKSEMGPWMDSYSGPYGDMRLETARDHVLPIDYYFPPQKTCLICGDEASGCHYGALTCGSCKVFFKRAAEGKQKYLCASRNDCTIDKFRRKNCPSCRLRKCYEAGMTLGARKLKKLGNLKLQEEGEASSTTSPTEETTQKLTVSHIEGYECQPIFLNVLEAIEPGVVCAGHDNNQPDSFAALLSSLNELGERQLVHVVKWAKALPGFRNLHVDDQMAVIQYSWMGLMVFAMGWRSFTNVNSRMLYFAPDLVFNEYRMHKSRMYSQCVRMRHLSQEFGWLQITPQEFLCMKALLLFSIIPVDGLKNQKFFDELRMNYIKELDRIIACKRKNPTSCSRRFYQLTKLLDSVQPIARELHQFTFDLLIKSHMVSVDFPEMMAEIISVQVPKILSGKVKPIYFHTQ

Turning to `O=C(Nc1ccc(Cl)c(Cl)c1)c1cc(Cl)cc(Cl)c1O`, the Potency entry in test [1], in test [3], in [4], in test [6], in test [7] and in test [8] was “inactive” throughout. In addition, the Potency result in [11] and in test [12] was “inactive” throughout. Also, the Potency is 11 µM (active) in [2]; 4.9 µM (active) in [5]; 3.44 µM (active) in test [9]; 1.22 µM (active) in test [10]; 3.86 µM (active) in test [13].
For the compound `CN(Cc1cc(Br)cc(Br)c1N)C1CCCCC1`, the Potency entry in [1], in test [3], in [4], in test [14], in test [15] and in test [16] was “inactive” each time. Further, the Potency result in test [9], in test [10], in test [11], in test [17], in [12] and in test [13] was “inactive” each time. For the same compound, the Potency in [2] is 12 µM (active).
For the compound `CCCCOc1ccc(C(=O)CCN2CCCCC2)cc1`, the Potency result in [1], in [3], in [7], in [14], in [15] and in [9] was “inactive” in each case. Further, the Potency entry in test [18], in test [10], in test [12] and in test [13] was “inactive” each time. For the same compound, the Potency in test [2] is 12 µM (active); in [4], 23.9 µM (active); in [5], 23.9 µM (active); in [8], 21.3 µM (active).
Consider `O=C1NCCN1CCN1CCC(c2cn(-c3ccc(F)cc3)c3ccc(Cl)cc23)CC1`, for which the Potency entry in test [1], in test [3], in [14], in test [18], in [10] and in test [11] was “inactive” in each case. Moreover, in test [12], the Potency result was “inactive”. For the same compound, the Potency is 26.8 µM (active) in [2]; 23.9 µM (active) in test [4]; 21.3 µM (active) in test [5]; 11.9 µM (active) in [19]; 8.41 µM (active) in test [9].
Regarding `CC(C)c1ccc(O)c(C(C)C)c1`, the Potency result in test [1], in test [3], in test [4], in test [5], in [14] and in test [15] was “inactive” in each case. In addition, the Potency result in test [16], in [10], in test [17], in [20] and in test [12] was “inactive” throughout. Also, the values for the Potency in [2], in test [7] and in [8] were 27.5 µM (active), 19.5 µM (active) and 43.6 µM (active), respectively.
As to `Oc1ccc(-c2ccc(O)cc2)cc1`, the Potency entry in [1], in test [2], in test [3], in [4], in [6] and in test [7] was “inactive” in each case. Moreover, the Potency result in test [14], in [8], in [15], in test [16], in test [11] and in test [12] was “inactive” in each case. The Potency in test [13] was 6.15 µM (active).
`CC1(C)COCN1`: the Potency result in test [1], in test [2], in test [3], in test [4], in [5] and in test [6] was “inactive” in each case. The Potency result in test [14], in [8], in test [15], in [16], in test [19] and in test [10] was “inactive” in each case. In addition, the Potency result in [11], in [17], in test [20] and in test [12] was “inactive” in each case.
For the compound `CCCCC(CC)COC(=O)c1ccc(O)cc1` (stereo not drawn), the Potency result in test [1], in [4], in test [14], in test [16], in [10] and in test [11] was “inactive” each time. In addition, the Potency entry in [17] and in [12] was “inactive” in each case. The Potency was 34.7 µM (active) in test [2]; 43.5 µM (active) in test [3]; 54.7 µM (active) in [5]; 54.3 µM (active) in test [20]; 43.3 µM (active) in test [13].

The values are drawn from PubChem BioAssay (Tox21).
